Laboratory results as given in the supplement of paper PMC11732987, “Enantioselective OTUD7B fragment discovery through chemoproteomics screening and high-throughput optimisation” (Communications Chemistry, 2025).

Tests used:
Experiment in all cases: log2 ratio of Biotin-Ahx-Ub-VS probe labelling (fragment/DMSO); higher = less target engagement (more negative = stronger competition), active = hit call of the paper (q ≤ 0.05, log2 ratio ≤ -1)
Details in all cases: compound concentration: 200 uM; treatment time: 3 h
USP9X = USP9X (UniProt Q93008)
Summary of the method: (§1)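 In triplicate, 495 µg of HEK293T lysate per sample was incubated with fragment at 200 µM or vehicle for 3 h. Biotin-Ahx-Ub-VS was then added to 0.5 µM final for 1 h, and labelled DUBs were captured with NeutrAvidin, digested with LysC and trypsin, and measured by diaPASEF LC-MS/MS. Data are average log2 fragment/vehicle ratios by unpaired t-test from global-median-normalised Spectronaut label-free quantities, restricted to proteins with ≥2 unique peptides.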

UniProt O00487 = biological target: UniProt O00487
UniProt O00487, sequence (O00487 whole entry): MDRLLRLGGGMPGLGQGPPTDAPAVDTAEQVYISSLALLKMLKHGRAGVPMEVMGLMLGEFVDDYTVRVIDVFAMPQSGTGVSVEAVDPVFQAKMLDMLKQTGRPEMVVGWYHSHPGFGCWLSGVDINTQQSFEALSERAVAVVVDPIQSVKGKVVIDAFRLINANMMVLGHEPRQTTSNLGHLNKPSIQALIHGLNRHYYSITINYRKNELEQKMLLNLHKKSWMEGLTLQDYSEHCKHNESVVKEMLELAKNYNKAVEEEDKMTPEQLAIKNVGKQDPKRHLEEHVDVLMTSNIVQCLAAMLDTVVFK
Summary of the method: as §1

UniProt O00507 = biological target: UniProt O00507
UniProt O00507, sequence (O00507 whole entry): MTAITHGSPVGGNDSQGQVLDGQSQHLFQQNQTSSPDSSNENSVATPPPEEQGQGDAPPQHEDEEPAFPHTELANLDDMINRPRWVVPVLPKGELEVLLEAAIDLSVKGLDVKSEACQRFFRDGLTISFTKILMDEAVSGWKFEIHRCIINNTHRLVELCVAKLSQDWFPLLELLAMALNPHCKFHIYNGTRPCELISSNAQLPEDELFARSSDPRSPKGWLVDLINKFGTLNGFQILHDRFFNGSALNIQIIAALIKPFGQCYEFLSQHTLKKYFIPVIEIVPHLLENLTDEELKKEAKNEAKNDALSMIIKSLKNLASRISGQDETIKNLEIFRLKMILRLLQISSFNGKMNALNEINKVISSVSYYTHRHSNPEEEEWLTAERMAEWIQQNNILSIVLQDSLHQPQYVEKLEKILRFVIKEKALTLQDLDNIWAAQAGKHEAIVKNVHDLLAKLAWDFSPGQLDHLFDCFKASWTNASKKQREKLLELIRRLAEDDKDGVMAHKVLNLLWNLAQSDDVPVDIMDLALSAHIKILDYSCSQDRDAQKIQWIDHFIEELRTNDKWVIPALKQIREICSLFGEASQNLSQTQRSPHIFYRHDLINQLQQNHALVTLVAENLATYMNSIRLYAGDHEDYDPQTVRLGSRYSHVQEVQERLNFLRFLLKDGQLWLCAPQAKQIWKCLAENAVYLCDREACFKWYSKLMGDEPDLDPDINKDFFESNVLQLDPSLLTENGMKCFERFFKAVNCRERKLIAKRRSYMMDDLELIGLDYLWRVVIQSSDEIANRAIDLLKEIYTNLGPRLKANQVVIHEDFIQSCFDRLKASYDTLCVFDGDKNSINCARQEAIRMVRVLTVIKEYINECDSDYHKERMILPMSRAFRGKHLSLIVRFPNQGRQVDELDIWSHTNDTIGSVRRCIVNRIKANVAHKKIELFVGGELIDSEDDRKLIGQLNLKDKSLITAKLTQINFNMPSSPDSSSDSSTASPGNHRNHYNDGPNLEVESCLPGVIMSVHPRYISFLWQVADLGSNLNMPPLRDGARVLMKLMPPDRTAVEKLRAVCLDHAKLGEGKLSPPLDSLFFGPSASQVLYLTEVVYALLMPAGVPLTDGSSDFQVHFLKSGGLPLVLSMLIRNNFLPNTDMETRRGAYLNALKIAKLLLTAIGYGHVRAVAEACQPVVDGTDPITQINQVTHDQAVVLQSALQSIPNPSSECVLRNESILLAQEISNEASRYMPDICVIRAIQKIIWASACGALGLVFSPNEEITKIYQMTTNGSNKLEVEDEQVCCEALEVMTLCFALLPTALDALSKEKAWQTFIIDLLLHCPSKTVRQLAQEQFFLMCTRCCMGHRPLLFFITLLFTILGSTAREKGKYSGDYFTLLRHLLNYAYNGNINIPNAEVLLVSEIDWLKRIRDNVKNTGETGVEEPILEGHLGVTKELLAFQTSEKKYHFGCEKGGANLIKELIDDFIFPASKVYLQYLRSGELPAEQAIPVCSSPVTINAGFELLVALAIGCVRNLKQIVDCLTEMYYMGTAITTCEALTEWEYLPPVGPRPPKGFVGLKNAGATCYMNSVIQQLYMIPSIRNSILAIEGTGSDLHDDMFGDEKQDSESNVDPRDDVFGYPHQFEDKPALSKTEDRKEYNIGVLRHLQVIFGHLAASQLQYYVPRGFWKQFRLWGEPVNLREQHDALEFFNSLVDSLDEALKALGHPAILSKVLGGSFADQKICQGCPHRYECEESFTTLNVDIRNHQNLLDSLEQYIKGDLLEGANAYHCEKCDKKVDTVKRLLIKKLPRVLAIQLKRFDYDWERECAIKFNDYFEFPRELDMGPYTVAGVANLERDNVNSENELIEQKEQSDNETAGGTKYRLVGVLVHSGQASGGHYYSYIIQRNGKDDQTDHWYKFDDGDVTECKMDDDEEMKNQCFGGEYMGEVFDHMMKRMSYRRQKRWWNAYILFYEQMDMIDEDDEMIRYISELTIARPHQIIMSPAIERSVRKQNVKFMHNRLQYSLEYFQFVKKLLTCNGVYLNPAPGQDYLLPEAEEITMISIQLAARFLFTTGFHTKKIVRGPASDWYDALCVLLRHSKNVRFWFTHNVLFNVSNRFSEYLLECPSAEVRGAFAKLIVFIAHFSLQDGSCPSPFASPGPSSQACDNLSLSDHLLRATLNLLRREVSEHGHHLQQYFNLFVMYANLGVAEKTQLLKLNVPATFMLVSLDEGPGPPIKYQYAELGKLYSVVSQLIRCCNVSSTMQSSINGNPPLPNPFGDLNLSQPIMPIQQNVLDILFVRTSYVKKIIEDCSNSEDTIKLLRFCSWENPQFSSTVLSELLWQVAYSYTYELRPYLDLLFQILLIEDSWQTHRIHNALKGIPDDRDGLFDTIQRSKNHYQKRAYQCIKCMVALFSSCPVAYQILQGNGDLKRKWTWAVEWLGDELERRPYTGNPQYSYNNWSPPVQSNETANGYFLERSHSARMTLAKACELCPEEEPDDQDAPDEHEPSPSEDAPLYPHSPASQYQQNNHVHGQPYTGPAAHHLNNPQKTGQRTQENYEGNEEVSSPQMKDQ
Summary of the method: as §1

UniProt P51784 = biological target: UniProt P51784
UniProt P51784, sequence (P51784 whole entry): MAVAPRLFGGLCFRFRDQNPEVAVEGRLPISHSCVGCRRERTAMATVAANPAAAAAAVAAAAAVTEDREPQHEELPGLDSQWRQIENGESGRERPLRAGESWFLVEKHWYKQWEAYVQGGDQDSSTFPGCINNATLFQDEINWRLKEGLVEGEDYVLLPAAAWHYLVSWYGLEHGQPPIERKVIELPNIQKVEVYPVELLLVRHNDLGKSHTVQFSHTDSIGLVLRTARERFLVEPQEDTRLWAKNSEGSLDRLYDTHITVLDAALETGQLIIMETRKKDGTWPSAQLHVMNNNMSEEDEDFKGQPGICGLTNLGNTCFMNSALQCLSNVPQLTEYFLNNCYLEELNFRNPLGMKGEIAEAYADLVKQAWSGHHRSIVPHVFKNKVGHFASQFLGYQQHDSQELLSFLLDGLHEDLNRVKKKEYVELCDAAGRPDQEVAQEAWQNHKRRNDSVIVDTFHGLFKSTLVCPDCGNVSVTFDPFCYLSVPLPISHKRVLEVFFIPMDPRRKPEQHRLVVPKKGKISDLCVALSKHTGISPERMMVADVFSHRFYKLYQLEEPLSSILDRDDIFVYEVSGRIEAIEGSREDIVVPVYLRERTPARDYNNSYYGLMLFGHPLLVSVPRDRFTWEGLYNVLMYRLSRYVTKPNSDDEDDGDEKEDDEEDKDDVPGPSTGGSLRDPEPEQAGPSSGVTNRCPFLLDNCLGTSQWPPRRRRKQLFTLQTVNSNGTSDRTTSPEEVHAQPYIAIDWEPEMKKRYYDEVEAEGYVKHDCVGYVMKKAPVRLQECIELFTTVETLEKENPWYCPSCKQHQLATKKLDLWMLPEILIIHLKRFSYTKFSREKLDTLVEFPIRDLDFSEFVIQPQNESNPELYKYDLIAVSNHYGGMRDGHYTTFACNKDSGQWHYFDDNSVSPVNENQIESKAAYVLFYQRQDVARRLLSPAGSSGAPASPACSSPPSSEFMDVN
Summary of the method: as §1

UniProt Q5T2D3 = biological target: T1, UniProt Q5T2D3
T1 sequence (whole entry): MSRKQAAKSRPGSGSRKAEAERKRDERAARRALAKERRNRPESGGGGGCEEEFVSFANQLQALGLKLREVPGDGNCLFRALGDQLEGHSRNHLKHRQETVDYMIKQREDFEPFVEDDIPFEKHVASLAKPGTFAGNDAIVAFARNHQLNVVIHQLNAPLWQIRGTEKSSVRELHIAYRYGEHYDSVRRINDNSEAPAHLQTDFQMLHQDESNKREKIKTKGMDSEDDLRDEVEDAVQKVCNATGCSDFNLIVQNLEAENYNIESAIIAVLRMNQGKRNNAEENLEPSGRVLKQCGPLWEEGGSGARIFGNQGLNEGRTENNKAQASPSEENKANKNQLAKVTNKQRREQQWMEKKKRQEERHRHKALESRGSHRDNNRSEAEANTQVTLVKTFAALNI
Summary of the method: as §1

UniProt Q8TE49 = biological target: T2, UniProt Q8TE49
T2 sequence (whole entry): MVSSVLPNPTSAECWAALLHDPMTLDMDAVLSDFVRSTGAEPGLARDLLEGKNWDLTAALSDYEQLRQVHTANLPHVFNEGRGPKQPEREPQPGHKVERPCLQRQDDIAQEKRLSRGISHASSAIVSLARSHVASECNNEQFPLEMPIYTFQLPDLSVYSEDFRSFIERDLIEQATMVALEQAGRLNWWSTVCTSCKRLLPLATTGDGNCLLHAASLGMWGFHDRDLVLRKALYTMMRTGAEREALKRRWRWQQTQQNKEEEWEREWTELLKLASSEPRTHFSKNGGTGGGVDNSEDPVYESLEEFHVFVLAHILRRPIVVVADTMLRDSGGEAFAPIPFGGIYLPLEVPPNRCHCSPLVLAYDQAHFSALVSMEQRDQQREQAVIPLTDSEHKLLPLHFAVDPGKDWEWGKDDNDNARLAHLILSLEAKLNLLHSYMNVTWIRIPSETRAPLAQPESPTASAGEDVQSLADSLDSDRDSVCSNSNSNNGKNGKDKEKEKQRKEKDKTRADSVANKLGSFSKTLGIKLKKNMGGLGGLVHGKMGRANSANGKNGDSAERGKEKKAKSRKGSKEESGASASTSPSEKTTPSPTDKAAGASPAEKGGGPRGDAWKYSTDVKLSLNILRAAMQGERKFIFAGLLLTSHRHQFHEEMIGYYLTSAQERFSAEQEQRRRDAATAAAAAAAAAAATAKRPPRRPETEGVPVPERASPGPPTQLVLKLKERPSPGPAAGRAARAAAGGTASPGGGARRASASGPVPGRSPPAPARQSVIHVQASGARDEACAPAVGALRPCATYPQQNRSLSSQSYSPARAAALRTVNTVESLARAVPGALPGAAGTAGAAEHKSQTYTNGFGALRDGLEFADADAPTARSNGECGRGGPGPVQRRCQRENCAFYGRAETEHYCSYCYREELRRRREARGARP
Summary of the method: as §1

UniProt Q9P2H5 = biological target: T3, UniProt Q9P2H5
T3 sequence (whole entry): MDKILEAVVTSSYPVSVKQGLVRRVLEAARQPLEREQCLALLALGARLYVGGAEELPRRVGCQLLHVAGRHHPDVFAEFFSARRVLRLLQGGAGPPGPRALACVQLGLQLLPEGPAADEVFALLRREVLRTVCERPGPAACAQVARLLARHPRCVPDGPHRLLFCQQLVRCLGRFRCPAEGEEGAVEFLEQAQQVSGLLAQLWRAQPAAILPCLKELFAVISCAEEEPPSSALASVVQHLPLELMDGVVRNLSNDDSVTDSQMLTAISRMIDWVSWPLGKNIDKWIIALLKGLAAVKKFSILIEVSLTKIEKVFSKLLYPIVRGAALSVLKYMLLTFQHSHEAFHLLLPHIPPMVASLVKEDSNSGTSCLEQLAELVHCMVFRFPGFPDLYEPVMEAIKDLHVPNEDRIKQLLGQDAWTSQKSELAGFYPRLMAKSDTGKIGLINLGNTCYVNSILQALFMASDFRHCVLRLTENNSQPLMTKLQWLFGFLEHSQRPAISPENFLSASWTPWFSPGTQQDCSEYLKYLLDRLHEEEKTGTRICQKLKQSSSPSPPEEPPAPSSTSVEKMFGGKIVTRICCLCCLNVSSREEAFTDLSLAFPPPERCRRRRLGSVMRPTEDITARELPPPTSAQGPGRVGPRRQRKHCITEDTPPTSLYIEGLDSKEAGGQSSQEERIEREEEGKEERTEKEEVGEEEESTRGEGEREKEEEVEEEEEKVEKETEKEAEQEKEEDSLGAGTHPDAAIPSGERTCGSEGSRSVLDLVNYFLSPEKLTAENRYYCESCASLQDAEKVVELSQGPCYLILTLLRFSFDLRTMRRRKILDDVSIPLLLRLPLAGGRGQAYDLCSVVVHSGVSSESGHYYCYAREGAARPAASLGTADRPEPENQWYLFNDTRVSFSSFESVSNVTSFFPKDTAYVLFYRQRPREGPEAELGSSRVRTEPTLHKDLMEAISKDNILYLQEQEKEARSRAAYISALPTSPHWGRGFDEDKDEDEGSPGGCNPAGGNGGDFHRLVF
Summary of the method: as §1

UniProt Q9UGI0 = biological target: T4, UniProt Q9UGI0
T4 sequence (whole entry): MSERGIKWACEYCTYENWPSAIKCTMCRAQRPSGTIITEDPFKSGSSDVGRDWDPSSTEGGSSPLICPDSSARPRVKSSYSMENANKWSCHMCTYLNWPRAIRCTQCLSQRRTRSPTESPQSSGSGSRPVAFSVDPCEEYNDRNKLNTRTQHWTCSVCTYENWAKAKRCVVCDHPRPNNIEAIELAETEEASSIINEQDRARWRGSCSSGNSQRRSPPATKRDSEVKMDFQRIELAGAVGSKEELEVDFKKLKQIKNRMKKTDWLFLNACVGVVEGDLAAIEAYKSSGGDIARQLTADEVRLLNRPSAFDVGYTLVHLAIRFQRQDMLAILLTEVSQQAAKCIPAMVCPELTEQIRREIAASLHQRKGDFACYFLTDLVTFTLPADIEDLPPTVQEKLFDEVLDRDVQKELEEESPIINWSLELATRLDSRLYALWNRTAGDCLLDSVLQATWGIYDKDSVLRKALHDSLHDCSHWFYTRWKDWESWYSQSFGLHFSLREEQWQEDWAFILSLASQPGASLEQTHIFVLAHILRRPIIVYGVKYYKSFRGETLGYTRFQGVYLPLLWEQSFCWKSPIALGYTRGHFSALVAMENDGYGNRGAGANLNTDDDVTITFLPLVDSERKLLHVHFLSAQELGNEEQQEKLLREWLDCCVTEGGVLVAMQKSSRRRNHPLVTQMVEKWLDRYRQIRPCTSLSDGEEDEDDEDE
Summary of the method: as §1

YOD1 = biological target: T5, YOD1 (UniProt Q5VVQ6)
T5 sequence (whole entry): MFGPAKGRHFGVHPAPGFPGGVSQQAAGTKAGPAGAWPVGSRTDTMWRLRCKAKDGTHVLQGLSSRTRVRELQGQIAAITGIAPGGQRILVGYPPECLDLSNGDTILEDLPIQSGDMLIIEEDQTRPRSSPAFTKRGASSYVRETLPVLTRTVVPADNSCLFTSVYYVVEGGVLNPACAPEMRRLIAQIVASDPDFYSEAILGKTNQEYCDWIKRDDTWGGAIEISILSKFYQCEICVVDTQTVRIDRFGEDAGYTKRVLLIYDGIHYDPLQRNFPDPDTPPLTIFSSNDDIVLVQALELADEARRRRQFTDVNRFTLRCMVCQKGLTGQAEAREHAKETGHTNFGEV
Summary of the method: as §1

Measured: log2 ratio of Biotin-Ahx-Ub-VS probe labelling

Cc1ccccc1C1(CNC(=O)CCl)CCOCC1
inactive: USP9X -0.0641 | UniProt O00487 -0.115 | UniProt O00507 0.332 | UniProt P51784 0.00427 | UniProt Q5T2D3 -0.0687 | UniProt Q8TE49 -0.333 | UniProt Q9P2H5 -0.221 | UniProt Q9UGI0 -0.577 | YOD1 -0.0207
